This passage reports AC50 and outcome results from PubChem BioAssay (EPA / NIEHS).

In assay [1] the target is Bile acid receptor (Homo sapiens) (UniProt Q96RI1). Nature of the assay: ATG_IR1_CIS: Attagene CIS-FACTORIAL HepG2 Assay for human Nuclear Receptor Subfamily 1 Group H Member 4 (NR1H4), IR1 submotif (AID 2282946). The conditions noted are these: IR1 reporter transcription, actives raise or lower the signal. The method, boiled down: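 Cells (human HepG2) carry transiently transfected cis-promoter reporter transcription units. Compounds are incubated 24 h, total RNA is reverse-transcribed and amplified, and labelled fragments are resolved by capillary electrophoresis. Curves use DMSO as baseline.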

Assay [2] is described as follows: ATG_M_32_CIS: Attagene CIS-FACTORIAL HepG2 Assay for M32 Transcription Factor (Internal Marker) (AID 2282949).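 Note: background control marker of the multiplexed CIS panel rather than a real target.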 The conditions noted are these: HepG2 Attagene cis-factorial M32 reporter, mRNA; actives raise or lower the signal. The method, boiled down:
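Internal background marker read-out: RT-PCR/capillary electrophoresis fluorescence of reporter transcripts from transiently transfected HepG2 cells after 24 h chemical exposure. Activity fitted bidirectionally relative to DMSO negative control.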

Assay [3] is described as follows: ATG_M_06_CIS: Attagene CIS-FACTORIAL HepG2 Assay for M06 Transcription Factor (Internal Marker) (AID 2282950). The conditions noted are these: HepG2 Attagene CIS-FACTORIAL M06 internal marker reporter; actives raise or lower the signal. The procedure, abridged:
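Cells (HepG2, transiently carrying cis-driven reporter units) receive chemical for 24 h before RNA isolation. Reporter cDNA is PCR-amplified, FAM-labelled by primer extension, HpaI-digested and sized on a capillary analyser.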

Assay [4] has as its target Hypoxia-inducible factor 1-alpha (Homo sapiens) (UniProt Q16665). Nature of the assay: ATG_HIF1a_CIS: Attagene CIS-FACTORIAL HepG2 Assay for human Hypoxia Inducible Factor 1 (HIF1A) (AID 2282951). The conditions noted are these: HepG2 Attagene cis-factorial HIF1a reporter transcription; actives raise or lower the signal. The method, boiled down:
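Measures endogenous transcription-factor activity through cis-regulated reporter mRNA in HepG2. Cells dosed 24 h; transcripts quantified by RT-PCR with 6-FAM-labelled products separated by capillary electrophoresis; DMSO serves as negative control.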

Assay [5] deals with Hepatocyte nuclear factor 6 (Homo sapiens) (UniProt Q9UBC0). In words: ATG_HNF6_CIS: Attagene CIS-FACTORIAL HepG2 Assay for human Hepatocyte Nuclear Factor 6 (HNF6) (AID 2282952). The conditions noted are these: HepG2 Attagene cis-factorial HNF6 reporter transcription; actives raise or lower the signal. The procedure, abridged:
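Transiently transfected HepG2 cells expressing cis-regulated reporter transcription units were exposed to chemical for 24 h in a 24-well format. Reporter transcript abundance was determined by fluorescence capillary electrophoresis.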

For assay [6], the target named is Heat shock factor protein 1 (Homo sapiens) (UniProt Q00613). Nature of the assay: ATG_HSE_CIS: Attagene CIS-FACTORIAL HepG2 Assay for human Heat Shock Transcription Factor 1 (HSE) (AID 2282953). The conditions noted are these: HepG2 HSE cis-reporter, Attagene RNA transcription; actives raise or lower the signal. The method, boiled down: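 Liver-derived HepG2 cells carry transiently introduced multiple reporter units governed by cis promoters. Reporter RNA measured 24 h post-dose through reverse transcription, PCR amplification, fluorescent labelling and capillary electrophoresis, normalised to DMSO.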

Assay [7] is described as follows: ATG_MRE_CIS: Attagene CIS-FACTORIAL HepG2 Assay for human Metal Responsive Element (MRE) (AID 2282954). The conditions noted are these: HepG2 MRE cis-reporter transcription, Attagene multiplex; actives raise or lower the signal. The method, boiled down:
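After a 24 h chemical exposure, transiently transfected HepG2 cells yield RNA whose reporter sequences are amplified, FAM-labelled and sized by capillary electrophoresis. Curves are fitted bidirectionally relative to DMSO.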

The target in assay [8] is Paired box protein Pax-6 (Homo sapiens) (UniProt P26367). In words: ATG_Pax6_CIS: Attagene CIS-FACTORIAL HepG2 Assay for human Paired Box 6 (PAX6) (AID 2282956). The conditions noted are these: HepG2 CIS-FACTORIAL PAX6 reporter transcription, RNA readout; actives raise or lower the signal. The method, boiled down: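 After twenty-four hours of chemical exposure, transfected HepG2 cells are harvested for RNA. Cis-promoter reporter transcripts are amplified, fluorescently labelled and sized by capillary electrophoresis, with gain and loss of signal scored against DMSO.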

Assay [9] can be described thus: ATG_PXRE_CIS: Attagene CIS-FACTORIAL HepG2 Assay for human Pregnane X Receptor Element (PXRE) (AID 2282957). The conditions noted are these: HepG2 Attagene CIS-FACTORIAL PXRE reporter, mRNA; actives raise or lower the signal. The procedure, abridged:
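Cis-element reporter mRNA in human hepatoma HepG2 cells is measured 24 h post-dosing by RT-PCR, primer-extension labeling and capillary electrophoresis; gain or loss of signal is fitted relative to DMSO.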

Assay [10] is described as follows: ATG_RORE_CIS: Attagene CIS-FACTORIAL HepG2 Assay for human RAR-related Orphan Receptor Element (RORE) (AID 2282959). The conditions noted are these: HepG2 Attagene cis-factorial RORE reporter, mRNA; actives raise or lower the signal. The method, boiled down: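 Cells were HepG2 carrying transfected cis-regulated reporter constructs, dosed for 24 hours. Total RNA was reverse-transcribed and reporter cDNA amplified, fluorescently labeled and sized by capillary electrophoresis. Activity was fitted bidirectionally relative to DMSO.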

A short description of assay [11]: ATG_Sox_CIS: Attagene CIS-FACTORIAL HepG2 Assay for human SRY-box transcription factor (SOX) (AID 2282960). The conditions noted are these: HepG2 Attagene cis-factorial SOX reporter, mRNA; actives raise or lower the signal. The method, boiled down: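 Transient MRTU transfection of HepG2; 24 h compound incubation; TriZol RNA, oligo(dT) RT, PCR, 6-FAM primer extension, HpaI cut, CE. Bidirectional fit, DMSO = baseline.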

In assay [12] the target is Transcription factor Sp1 (Homo sapiens) (UniProt P08047). In words: ATG_Sp1_CIS: Attagene CIS-FACTORIAL HepG2 Assay for human Specificity Protein 1 (Sp1) (AID 2282961). The conditions noted are these: HepG2 Sp1 cis-reporter transcription, actives raise or lower the signal. The method, boiled down:
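Endogenous Sp1 activity was gauged in human liver HepG2 cells bearing transfected reporter units under a cis-regulating promoter. After 24 h dosing, reporter mRNA was quantified by RT-PCR with capillary electrophoresis, and activity fitted bidirectionally versus DMSO.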

Assay [13] in a line: ATG_SREBP_CIS: Attagene CIS-FACTORIAL HepG2 Assay for human Sterol Regulatory Element Binding (SREBP) (AID 2282962). The conditions noted are these: HepG2 Attagene cis-factorial SREBP reporter, mRNA; actives raise or lower the signal. The procedure, abridged: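 Twenty-four hours after chemical dosing of transfected HepG2 cultures, reporter RNA was converted to cDNA, amplified, end-labelled with 6-FAM and resolved by capillary electrophoresis. Responses were fitted relative to DMSO.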

Assay [14] concerns the target Signal transducer and activator of transcription 3 (Homo sapiens) (UniProt P40763). Nature of the assay: ATG_STAT3_CIS: Attagene CIS-FACTORIAL HepG2 Assay for human Signal Transducer and Activator of Transcription 3 (STAT3) (AID 2282963). The conditions noted are these: HepG2, Attagene cis-factorial STAT3 reporter transcription; actives raise or lower the signal. The method, boiled down:
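After a 24 h compound incubation, total RNA from MRTU-transfected HepG2 cells was converted to cDNA and reporter sequences PCR-amplified, labelled and profiled by capillary electrophoresis. Gain and loss of signal were referenced to DMSO.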

A short description of assay [15]: ATG_TA_CIS: Attagene CIS-FACTORIAL HepG2 Assay for human TA Basal Promoter (AID 2282964). The conditions noted are these: HepG2 Attagene CIS-factorial TA basal promoter reporter; actives raise or lower the signal. The procedure, abridged:
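Background internal-marker endpoint from a 52-component HepG2 cis-reporter panel. Cells treated 24 h; reporter transcripts quantified via RT-PCR and CE fluorescence against DMSO baseline.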

Assay [16] in a line: ATG_TCF_b_cat_CIS: Attagene CIS-FACTORIAL HepG2 Assay for human T-Cell-Factor with beta-catenin (TCF/b-cat) (AID 2282965). The conditions noted are these: HepG2 TCF/beta-catenin cis-reporter transcription, actives raise or lower the signal. The procedure, abridged:
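Endogenous transcription factor activity is captured through cis-promoter reporter constructs transiently introduced into human HepG2 liver cells. Induced reporter mRNA is measured after 24 h and fitted bidirectionally relative to DMSO.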

Assay [17] can be described thus: ATG_GRE_CIS: Attagene CIS-FACTORIAL HepG2 Assay for human Glucocorticoid Response Elements (GRE) (AID 2282947). The conditions noted are these: HepG2 GRE cis-reporter, Attagene multiplex mRNA; actives raise or lower the signal. The method, boiled down: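 Assay uses human hepatoma HepG2 cells transfected with cis-promoter reporter units, exposed 24 h. mRNA from reporters detected by RT-PCR plus capillary electrophoresis; DMSO serves as negative control and baseline.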

Assay [18] can be described thus: ATG_PBREM_CIS: Attagene CIS-FACTORIAL HepG2 Assay for human Phenobarbital-responsive Enhancer Module (PBREM) (AID 2282955). The conditions noted are these: HepG2 PBREM cis-reporter, Attagene multiplexed transcription; actives raise or lower the signal. The method, boiled down: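 Fluorescence of labelled reporter cDNA fragments, resolved by capillary electrophoresis, gives mRNA induction in transfected HepG2 cells treated for 24 h; DMSO serves as negative control and baseline.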

Assay [19] is described as follows: ATG_PPRE_CIS: Attagene CIS-FACTORIAL HepG2 Assay for human Peroxisome Proliferator-activated Response Element (PPRE) (AID 2282958). The conditions noted are these: HepG2 PPRE cis-element reporter, Attagene transcription factor profiling; actives raise or lower the signal. The procedure, abridged:
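Cells are first transfected transiently with the multiplexed reporter library, then dosed for 24 h. Total RNA is reverse-transcribed, amplified, fluorescently end-labeled and HpaI-cut before capillary electrophoresis; activity is fitted bidirectionally against DMSO controls.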

The nature of assay [20]: ATG_ISRE_CIS: Attagene CIS-FACTORIAL HepG2 Assay for human Interferon Regulatory Factor 1 (IRF1) binding to an Interferon-Stimulated Response Element (ISRE) (AID 2282948). The conditions noted are these: HepG2 ISRE cis-reporter (Attagene), mRNA transcription readout; actives raise or lower the signal. The procedure, abridged:
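Quantitation relies on labelled RT-PCR fragments separated by capillary electrophoresis. Human HepG2 cells bearing cis-promoter reporter constructs were treated 24 h; DMSO served as baseline for bidirectional fitting.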

Each structure is given as a SMILES string. Active and inactive are the calls of the source. Rule for the calls: active = hit-call score of the fitted dose curve at least 0.9, where 1 is the maximum; inactive = score below 0.9.

Hypoxia-inducible factor 1-alpha (Homo sapiens), sequence (Q16665 whole entry, looked up): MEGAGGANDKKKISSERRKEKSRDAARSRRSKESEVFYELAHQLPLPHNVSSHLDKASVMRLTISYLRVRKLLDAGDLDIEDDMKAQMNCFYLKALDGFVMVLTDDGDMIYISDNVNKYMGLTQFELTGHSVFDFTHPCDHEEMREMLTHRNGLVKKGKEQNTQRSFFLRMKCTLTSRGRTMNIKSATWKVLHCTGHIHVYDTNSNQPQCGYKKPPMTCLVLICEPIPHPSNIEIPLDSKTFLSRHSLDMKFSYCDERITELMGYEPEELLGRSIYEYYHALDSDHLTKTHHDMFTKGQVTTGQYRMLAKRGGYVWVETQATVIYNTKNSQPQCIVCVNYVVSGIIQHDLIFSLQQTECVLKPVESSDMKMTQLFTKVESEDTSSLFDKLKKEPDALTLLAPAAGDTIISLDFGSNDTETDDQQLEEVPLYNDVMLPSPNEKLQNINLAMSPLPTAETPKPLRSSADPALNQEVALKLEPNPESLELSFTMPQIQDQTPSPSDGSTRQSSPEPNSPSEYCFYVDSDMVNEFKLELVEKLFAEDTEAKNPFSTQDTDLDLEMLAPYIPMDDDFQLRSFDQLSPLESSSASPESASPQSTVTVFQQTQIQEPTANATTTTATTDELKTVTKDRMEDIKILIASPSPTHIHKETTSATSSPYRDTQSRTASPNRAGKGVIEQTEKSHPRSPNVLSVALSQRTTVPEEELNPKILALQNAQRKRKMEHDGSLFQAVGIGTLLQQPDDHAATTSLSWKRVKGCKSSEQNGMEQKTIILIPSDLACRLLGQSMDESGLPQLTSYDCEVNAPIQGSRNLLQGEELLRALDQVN
Bile acid receptor (Homo sapiens), sequence (Q96RI1 whole entry, looked up, the tested form may be a part): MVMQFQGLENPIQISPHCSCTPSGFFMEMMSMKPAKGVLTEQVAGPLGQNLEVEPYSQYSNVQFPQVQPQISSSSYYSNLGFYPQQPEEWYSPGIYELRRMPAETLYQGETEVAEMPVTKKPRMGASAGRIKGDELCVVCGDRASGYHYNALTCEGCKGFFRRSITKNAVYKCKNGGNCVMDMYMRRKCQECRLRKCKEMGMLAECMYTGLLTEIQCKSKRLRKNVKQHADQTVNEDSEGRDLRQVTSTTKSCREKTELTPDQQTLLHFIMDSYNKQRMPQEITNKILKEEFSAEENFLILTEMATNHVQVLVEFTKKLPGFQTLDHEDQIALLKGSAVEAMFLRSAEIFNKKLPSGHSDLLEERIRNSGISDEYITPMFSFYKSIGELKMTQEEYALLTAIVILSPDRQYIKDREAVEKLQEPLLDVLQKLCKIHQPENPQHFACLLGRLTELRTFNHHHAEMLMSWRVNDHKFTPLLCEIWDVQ
Paired box protein Pax-6 (Homo sapiens), sequence (P26367 whole entry, looked up): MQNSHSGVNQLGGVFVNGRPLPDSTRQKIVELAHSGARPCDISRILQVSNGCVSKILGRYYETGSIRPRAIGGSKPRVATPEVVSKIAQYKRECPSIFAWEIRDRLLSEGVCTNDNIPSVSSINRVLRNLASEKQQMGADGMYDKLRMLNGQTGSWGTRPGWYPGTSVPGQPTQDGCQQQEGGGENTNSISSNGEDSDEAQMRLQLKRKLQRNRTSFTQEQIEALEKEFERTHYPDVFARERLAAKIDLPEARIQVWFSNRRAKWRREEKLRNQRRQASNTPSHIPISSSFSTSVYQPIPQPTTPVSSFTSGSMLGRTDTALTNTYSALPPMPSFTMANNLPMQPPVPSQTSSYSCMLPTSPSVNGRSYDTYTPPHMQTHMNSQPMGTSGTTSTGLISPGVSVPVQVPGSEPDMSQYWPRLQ
Signal transducer and activator of transcription 3 (Homo sapiens), sequence (P40763 whole entry, looked up): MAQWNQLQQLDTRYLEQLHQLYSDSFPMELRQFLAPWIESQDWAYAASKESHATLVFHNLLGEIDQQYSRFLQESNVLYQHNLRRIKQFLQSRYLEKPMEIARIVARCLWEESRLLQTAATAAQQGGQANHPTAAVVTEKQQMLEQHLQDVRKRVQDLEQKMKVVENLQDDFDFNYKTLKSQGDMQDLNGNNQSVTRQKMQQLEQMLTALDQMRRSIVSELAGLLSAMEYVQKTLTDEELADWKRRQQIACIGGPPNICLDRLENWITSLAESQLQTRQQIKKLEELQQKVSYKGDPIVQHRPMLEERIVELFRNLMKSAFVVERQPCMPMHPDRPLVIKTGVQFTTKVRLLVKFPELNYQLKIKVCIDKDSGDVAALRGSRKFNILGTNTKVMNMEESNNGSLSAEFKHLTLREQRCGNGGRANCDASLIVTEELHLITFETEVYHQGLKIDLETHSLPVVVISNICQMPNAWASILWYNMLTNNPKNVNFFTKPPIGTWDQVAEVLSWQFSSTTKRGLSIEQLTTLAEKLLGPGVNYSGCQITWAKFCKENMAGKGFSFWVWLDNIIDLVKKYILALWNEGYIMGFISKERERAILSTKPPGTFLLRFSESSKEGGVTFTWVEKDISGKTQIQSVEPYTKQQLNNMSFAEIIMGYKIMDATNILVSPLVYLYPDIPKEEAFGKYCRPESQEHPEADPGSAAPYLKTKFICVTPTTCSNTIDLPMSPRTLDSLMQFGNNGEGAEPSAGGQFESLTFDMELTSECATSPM
Heat shock factor protein 1 (Homo sapiens), sequence (Q00613 whole entry, looked up): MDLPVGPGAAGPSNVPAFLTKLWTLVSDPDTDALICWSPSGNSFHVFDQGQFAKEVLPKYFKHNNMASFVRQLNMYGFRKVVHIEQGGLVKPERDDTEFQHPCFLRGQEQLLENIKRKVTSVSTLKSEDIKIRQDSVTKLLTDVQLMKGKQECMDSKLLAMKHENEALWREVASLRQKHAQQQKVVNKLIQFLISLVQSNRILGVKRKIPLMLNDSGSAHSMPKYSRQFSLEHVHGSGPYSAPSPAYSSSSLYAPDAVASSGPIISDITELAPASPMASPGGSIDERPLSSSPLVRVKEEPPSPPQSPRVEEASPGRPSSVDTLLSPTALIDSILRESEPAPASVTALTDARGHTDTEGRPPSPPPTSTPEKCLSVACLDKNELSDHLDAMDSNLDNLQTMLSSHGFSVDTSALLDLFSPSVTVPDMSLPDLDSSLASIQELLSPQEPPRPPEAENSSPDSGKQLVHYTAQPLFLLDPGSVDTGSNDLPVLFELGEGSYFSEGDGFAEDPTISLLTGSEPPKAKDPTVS
Transcription factor Sp1 (Homo sapiens), sequence (P08047 whole entry, looked up): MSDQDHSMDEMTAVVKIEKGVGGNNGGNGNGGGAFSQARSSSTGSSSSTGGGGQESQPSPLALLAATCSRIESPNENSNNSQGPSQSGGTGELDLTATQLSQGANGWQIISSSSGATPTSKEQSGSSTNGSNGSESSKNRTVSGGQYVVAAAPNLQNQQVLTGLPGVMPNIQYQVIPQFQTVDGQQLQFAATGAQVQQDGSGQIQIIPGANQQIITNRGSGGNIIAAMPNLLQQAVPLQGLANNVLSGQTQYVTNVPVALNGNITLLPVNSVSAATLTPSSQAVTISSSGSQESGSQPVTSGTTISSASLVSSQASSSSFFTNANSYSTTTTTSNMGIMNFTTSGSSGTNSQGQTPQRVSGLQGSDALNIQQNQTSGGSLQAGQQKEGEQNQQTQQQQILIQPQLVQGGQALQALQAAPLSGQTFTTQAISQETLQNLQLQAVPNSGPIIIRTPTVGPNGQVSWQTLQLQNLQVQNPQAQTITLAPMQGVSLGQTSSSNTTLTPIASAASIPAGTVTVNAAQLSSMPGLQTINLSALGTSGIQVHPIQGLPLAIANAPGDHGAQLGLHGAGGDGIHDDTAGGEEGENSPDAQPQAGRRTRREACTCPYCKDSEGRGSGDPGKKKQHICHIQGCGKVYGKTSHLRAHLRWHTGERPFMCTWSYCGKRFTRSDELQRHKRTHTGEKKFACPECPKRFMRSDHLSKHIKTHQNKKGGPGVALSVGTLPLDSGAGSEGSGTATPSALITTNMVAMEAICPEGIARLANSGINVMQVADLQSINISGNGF
Hepatocyte nuclear factor 6 (Homo sapiens), sequence (Q9UBC0 whole entry, looked up): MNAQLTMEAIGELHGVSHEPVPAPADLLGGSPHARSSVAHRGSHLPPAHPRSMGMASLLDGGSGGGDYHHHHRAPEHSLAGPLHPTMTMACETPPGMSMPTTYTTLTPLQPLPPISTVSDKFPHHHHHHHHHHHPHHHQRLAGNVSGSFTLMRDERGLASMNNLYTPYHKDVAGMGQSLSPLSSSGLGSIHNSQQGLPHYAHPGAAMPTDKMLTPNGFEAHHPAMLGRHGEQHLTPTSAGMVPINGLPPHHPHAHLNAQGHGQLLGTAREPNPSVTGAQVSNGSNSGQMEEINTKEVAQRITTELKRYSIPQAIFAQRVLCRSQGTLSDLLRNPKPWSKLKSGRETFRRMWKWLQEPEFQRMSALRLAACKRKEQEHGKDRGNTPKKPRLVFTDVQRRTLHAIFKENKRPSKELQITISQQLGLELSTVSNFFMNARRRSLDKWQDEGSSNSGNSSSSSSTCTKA

Consider `CCN(CC)c1ccc2c(-c3ccccc3C(=O)O)c3ccc(=[N+](CC)CC)cc-3oc2c1`, for which the AC50 (in general, the midpoint of the concentration-response curve, whichever way the signal moves) was 70.4 µM (active) in assay [1]; 154 µM (active) in assay [4]; 178 µM (active) in assay [6]; 156 µM (active) in [7]; 149 µM (active) in assay [8]; 0.882 µM (active) in assay [9]. Besides, the figures for the AC50 in assay [13] and in [16] were 26.9 µM (active) and 30.8 µM (active), respectively. Also, the call in assay [2], in assay [3], in assay [5], in [10], in assay [11] and in [12] was inactive. For the same compound, the compound was called inactive in [14] and in assay [15].
Turning to `Cc1ccc2sc3cccc(C)c3c2c1`, the compound was called inactive in assay [1], in assay [17], in assay [2], in [3], in assay [5] and in assay [6]. Moreover, the outcome in assay [7], in assay [18], in assay [8], in assay [9], in assay [19] and in [10] was inactive. The compound was classed as inactive in assay [11], in assay [12], in assay [13], in assay [14], in assay [15] and in [16]. Moreover, in assay [4], the AC50 is 52.9 µM (active).
Consider `C=C(C)C(=O)OCc1ccccc1`, for which the outcome in assay [1], in [20], in [2], in [3], in assay [4] and in assay [5] was inactive. In addition, the compound was classed as inactive in assay [7], in assay [18], in [8], in [9], in assay [19] and in [10]. Moreover, the result in assay [11], in assay [12], in assay [13], in [14], in assay [15] and in [16] was inactive.
For the compound `Nc1cc(N)cc(C(=O)O)c1`, the call in [1], in assay [17], in assay [2], in assay [3], in assay [5] and in assay [6] was inactive. For the same compound, the compound was called inactive in assay [7], in assay [8], in assay [9], in [19], in assay [10] and in assay [11]. Also, the outcome in assay [13], in [14], in [15] and in assay [16] was inactive.
